Only some compounds are listed: those with a hit (about 1.6% of all), similar ones and a draw of the others.
KCNQ2 enhance: KCNQ2 (rat) channel potentiation | O88943 | CHO-K1 KCNQ2, FluxOR thallium flux fluorescence; hits give high values | B-score at 10 µM | 310,000 tested, 0.54% active | AID 2239;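 active = fluorescence ratio B-score at least 3 SD of library B-scores, with initial fluorescence B-score within 3 of them, cut at about 5.3 in these data; same plate scores as AID 2156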;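 also: B-score of peak minus minimum over baseline fluorescence ratio after K+ and Tl+ stimulus; positive B-score means potentiation of KCNQ2 with more thallium influx and brighter signal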
Target sequence (O88943 whole entry, looked up): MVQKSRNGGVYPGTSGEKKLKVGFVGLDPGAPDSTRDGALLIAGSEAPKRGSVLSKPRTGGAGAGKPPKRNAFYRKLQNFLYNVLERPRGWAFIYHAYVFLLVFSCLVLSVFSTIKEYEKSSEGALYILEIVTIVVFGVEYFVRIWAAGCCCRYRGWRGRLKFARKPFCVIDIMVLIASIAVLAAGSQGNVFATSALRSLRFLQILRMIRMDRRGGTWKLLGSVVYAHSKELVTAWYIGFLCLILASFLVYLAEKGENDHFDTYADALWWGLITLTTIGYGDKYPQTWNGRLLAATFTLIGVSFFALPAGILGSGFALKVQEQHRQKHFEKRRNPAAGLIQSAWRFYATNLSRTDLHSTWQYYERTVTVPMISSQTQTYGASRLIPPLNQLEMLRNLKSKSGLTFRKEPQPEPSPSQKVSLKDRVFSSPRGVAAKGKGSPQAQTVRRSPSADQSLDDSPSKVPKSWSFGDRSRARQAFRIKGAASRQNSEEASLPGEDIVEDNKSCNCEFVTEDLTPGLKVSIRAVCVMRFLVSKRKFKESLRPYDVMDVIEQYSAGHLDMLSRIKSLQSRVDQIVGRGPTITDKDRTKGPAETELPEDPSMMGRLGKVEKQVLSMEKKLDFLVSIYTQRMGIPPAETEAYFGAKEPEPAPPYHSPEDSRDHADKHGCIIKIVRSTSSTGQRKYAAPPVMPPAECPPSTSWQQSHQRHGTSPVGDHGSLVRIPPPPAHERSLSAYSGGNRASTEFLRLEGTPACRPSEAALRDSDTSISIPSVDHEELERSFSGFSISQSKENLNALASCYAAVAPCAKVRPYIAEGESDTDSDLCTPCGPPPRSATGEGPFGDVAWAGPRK
KCNQ2 inh: blocks the rat KCNQ2 potassium channel; 310,000 tested, 1.1% active; CHO-K1 KCNQ2, FluxOR thallium flux, 20 min; hits give low values; O88943; AID 2156; B-score at 10 µM;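 active = fluorescence ratio B-score at most minus 3 library SDs, with starting brightness B-score within 2 library SDs, cut at about -5.5 in these data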
A number is an active result.

CS(=O)(=O)N1CCN(c2ccccc2NC(=O)c2cccc3ccccc23)CC1 was read as KCNQ2 inh inactive.
Screening Cc1ccc(C)c(C(C)NC(=S)NCc2ccc(F)cc2)c1 (stereo not given) returned KCNQ2 inh inactive.
CC(C)CNS(=O)(=O)c1ccc(OCC(=O)NCC2CCCO2)c(Cl)c1 (stereo not given) was read as KCNQ2 enhance inactive and KCNQ2 inh inactive.
Screening CN(CC1CCCO1)S(=O)(=O)c1ccc(C(=O)NCc2ccccc2)cc1 (stereo not given) returned KCNQ2 inh inactive.
`CCOc1ccc(C2=NNC(c3cccnc3)=Nc3ccc(OC)cc32)cc1` gave KCNQ2 inh inactive.
CC(C)(C)c1cc(C(=O)Nc2ccc(F)cc2)n(Cc2ccc(F)cc2)n1 was read as KCNQ2 enhance inactive and KCNQ2 inh -5.9.
`Cc1ccc(S(=O)(=O)NC(=S)NC2CCCCC2)cc1` gave KCNQ2 enhance inactive and KCNQ2 inh inactive.
For CN1CCN(/N=C/c2c3ccccc3c(Cl)c3ccccc23)CC1 the results were KCNQ2 enhance inactive and KCNQ2 inh -7.1.
`COCCn1cc(C(=O)NCc2ccco2)c2c3ccccc3n(C)c2c1=O` gave KCNQ2 enhance inactive and KCNQ2 inh inactive.
`Cc1onc(-c2c(Cl)cccc2Cl)c1CO/N=C(\C#N)c1c(Cl)cccc1Cl` gave KCNQ2 enhance inactive and KCNQ2 inh -5.55.
Screening N#CCc1nn2c3c(cnc2c1C#N)C(=O)CCC3 returned KCNQ2 inh inactive.
COc1ccccc1NC(=O)CC1CCCC1 was read as KCNQ2 enhance inactive and KCNQ2 inh inactive.
CSCCC(NC(=O)COc1ccccc1)C(=O)NC1CCC(C)CC1 (stereo not given) was read as KCNQ2 inh inactive.
For O=C(Cn1c(=O)c(=O)n(Cc2ccccc2)c2ccc(Cl)cc21)Nc1cccc(F)c1 the results were KCNQ2 inh inactive.
`CCC1(c2ccccc2)NC(=O)N(CC(=O)N(CC(=O)Nc2ccccc2C(F)(F)F)Cc2ccco2)C1=O` (stereo not given) gave KCNQ2 enhance inactive and KCNQ2 inh inactive.
For CCOc1ccccc1C(=O)Nc1ccccc1C(N)=O the results were KCNQ2 enhance inactive and KCNQ2 inh inactive.
For CC1=C(C(=O)OC2CCCCCC2)C(c2ccc(C)o2)C2=C(CCCC2=O)N1 (stereo not given) the results were KCNQ2 enhance inactive and KCNQ2 inh inactive.
For Oc1ccccc1CN(Cc1ccco1)CC(O)COCc1ccc(Cl)cc1 (stereo not given) the results were KCNQ2 enhance inactive and KCNQ2 inh -6.1.
`CCOc1cc(S(=O)(=O)n2nc(C)cc2C)ccc1Br` gave KCNQ2 enhance inactive and KCNQ2 inh inactive.
`Cc1cccc(-c2noc(CN(C(=O)C34CC5CC(CC(C5)C3)C4)C(C)C)n2)c1` gave KCNQ2 enhance inactive and KCNQ2 inh -5.7.
Screening CN(C)CC(C)(C)CNC(C(=O)Nc1ccc(Cl)cc1C(F)(F)F)c1ccccc1 (stereo not given) returned KCNQ2 inh inactive.
C/C=C/c1ccc(OCC(O)CNCC(c2ccc(OC)cc2)N(C)C)c(OC)c1 (stereo not given) was read as KCNQ2 inh inactive.
Screening Cc1oc(-c2ccccc2F)nc1CS(=O)CC(=O)NC1CCCCC1 (stereo not given) returned KCNQ2 enhance inactive and KCNQ2 inh inactive.
Screening COc1cccc(/C=N/n2c(=S)n(C)c3cc(C)c(C)cc32)c1OC returned KCNQ2 enhance inactive and KCNQ2 inh -6.13.
For O=C(CN(Cc1ccccc1)C(=O)c1csnn1)NCc1ccccc1 the results were KCNQ2 inh inactive.
Screening Cc1cccc(NC(=O)CCN2C(=O)c3ccccc3S2(=O)=O)c1C returned KCNQ2 inh inactive.
For Cc1cc2ccccn2c1C(=S)NC(=O)c1ccccc1 the results were KCNQ2 enhance 19 and KCNQ2 inh inactive.
For O=C(O)CCn1c(SCCOc2ccccc2F)nc2ccccc21 the results were KCNQ2 inh inactive.
`O=S(=O)(c1cccc(F)c1)N1CCc2sccc2C1c1ccc(OC(F)(F)F)cc1` (stereo not given) gave KCNQ2 enhance inactive and KCNQ2 inh -5.88.
For O=C(/C=C/c1ccccc1Cl)Nc1ccccc1 the results were KCNQ2 inh inactive.
COc1ccccc1NC(=O)OC(C)c1ccc(Cl)cc1 (stereo not given) was read as KCNQ2 enhance inactive and KCNQ2 inh -5.8.
Screening CC1(C)Oc2ccc(C(=O)N/N=C/c3ccc(O)cc3)cc2NC1=O returned KCNQ2 inh inactive.
For COc1ccc(F)c(CN2CCC(n3nccc3NC(=O)C3CCOC3)CC2)c1 (stereo not given) the results were KCNQ2 enhance inactive and KCNQ2 inh inactive.
`Cc1ccc(NC(=O)CSc2nnc(CSc3nc(C)cc(C)n3)n2Cc2ccco2)c(C)c1` gave KCNQ2 enhance inactive and KCNQ2 inh -6.7.
COc1ccc(-c2cc(C(=O)N(C)CCc3ccc(OC)c(OC)c3)c3ccccc3n2)cc1 was read as KCNQ2 enhance inactive and KCNQ2 inh -5.6.
`Cn1c2ccccc2c2cc(/C=N/NC(=O)c3cc(O)ccc3O)ccc21` gave KCNQ2 enhance inactive and KCNQ2 inh -7.17.
Screening OC1(c2ccccc2)c2ccccc2-c2ncccc21 (stereo not given) returned KCNQ2 enhance inactive and KCNQ2 inh inactive.
CC(C)(C)CC(=O)Nc1nn[nH]n1 was read as KCNQ2 inh inactive.
Screening O=S(=O)(c1ccc(Cl)cc1)N1CCCC1c1nc(-c2cccc(Cl)c2)no1 (stereo not given) returned KCNQ2 enhance inactive and KCNQ2 inh -5.9.
Cc1cccc(Nc2nc(N)nc(CCl)n2)c1C was read as KCNQ2 enhance inactive and KCNQ2 inh inactive.
For CC(C)(C)CC(=O)N[C@@H](Cc1ccccc1)c1nc2ccccc2[nH]1 the results were KCNQ2 enhance inactive and KCNQ2 inh -7.2.
Screening COc1cccc(/C=C(/C(=O)OCC(=O)NCC2CCCO2)c2ccccc2)c1 (stereo not given) returned KCNQ2 inh inactive.
For CCN(C(=O)c1cc2c(=O)[nH]c3ccc(C)cc3c2s1)c1ccccc1F the results were KCNQ2 enhance 12.9 and KCNQ2 inh inactive.
CCC(C)(C)NC(=O)C(c1ccc(C)cc1)N(CC1CCCO1)C(=O)CNC(=O)c1cccs1 (stereo not given) was read as KCNQ2 enhance inactive and KCNQ2 inh -5.81.
Screening O=C(Nc1ccc(F)cc1)c1sccc1SCc1cccc(C(F)(F)F)c1 returned KCNQ2 inh inactive.
`Cc1ccc(S(=O)(=O)Nc2ccccc2C(=O)N2CCCCC2)cc1` gave KCNQ2 enhance inactive and KCNQ2 inh inactive.
`Cc1cccc(/C(N)=N/OC(=O)Cc2ccccc2)c1` gave KCNQ2 enhance inactive and KCNQ2 inh inactive.
Screening COc1cc(NC(=O)c2cc(C)no2)cc(OC)c1OC returned KCNQ2 inh inactive.
Screening CCC1=NN(C(=O)c2ccc(Cl)cc2)C(O)(c2ccc(C)cc2)C1 (stereo not given) returned KCNQ2 enhance inactive and KCNQ2 inh inactive.
`CC1(C)CC(=O)C(C=NCCN2CCN(C3CC(=O)N(c4ccc(Br)cc4)C3=O)CC2)=C(O)C1` (stereo not given) gave KCNQ2 enhance inactive and KCNQ2 inh inactive.
